These results are taken from the OligoGym collection.
Further: reference of the scale not given here.

The first test deals with INF2. The test is described as follows: pooled miR-30 sensor sort-seq; sequence = guide strand. To be noted: shRNA.
TTTCAGGATGCTCTCACTCTGG yielded a sensor-assay potency score (higher = more potent) of -0.623.

With TCAGTGGTTAGGACATCGCTGG, the sensor-assay potency score (higher = more potent) was -0.678.

TTGCATTTTGATTAAACCTTGC came in with a sensor-assay potency score (higher = more potent) of -0.249.

In turn, TTCATGACAATGCTGAAGCGGT registered a sensor-assay potency score (higher = more potent) of -0.245.

The sequence TTGAGGTTCAGGCTCTTCTTGG returned a sensor-assay potency score (higher = more potent) of -1.01.

With TTTCAATCTCGTGCTTCTCGGG, the sensor-assay potency score (higher = more potent) was -0.468.

In the case of TGTTGTAGCATCAAGGCCGGGC, the sensor-assay potency score (higher = more potent) is -0.171.

The next test concerns the target INO80B. The test is described as above. The note with it: shRNA.
In the case of TTACTGTCTTCATCCAGCCAGG, the sensor-assay potency score (higher = more potent) was -0.737.

The sequence TCTGGGATCACAGTGAAGGTAG displayed a sensor-assay potency score (higher = more potent) of 0.138.

Sequence TAACCCTCCTGATAGGTCCCGA returned a sensor-assay potency score (higher = more potent) of -0.336.

In the case of ATTACTGTCTTCATCCAGCCAG, the sensor-assay potency score (higher = more potent) is -0.0733.

TTGAGTTTGAGCTGAGGCTTGG came in with a sensor-assay potency score (higher = more potent) of -0.366.

With TTGTGTTTCTTCTTGTGCTTCT, the sensor-assay potency score (higher = more potent) came out at 0.567.

As to TTTTCTTGTGCACTCCATGGCC, the sensor-assay potency score (higher = more potent) is -0.4.

Turning to TTTGAGTTTGAGCTGAGGCTTG, the sensor-assay potency score (higher = more potent) was -0.36.

As for TTCCTGATGGTGTTTCTTCTTG, the sensor-assay potency score (higher = more potent) was -0.564.

As to TTCTTGTGCACTCCATGGCCAT, the sensor-assay potency score (higher = more potent) was -1.62.

As for TTATCCACAACCATAAGGGGAG, the sensor-assay potency score (higher = more potent) is -0.805.

Regarding ATTATCCACAACCATAAGGGGA, the sensor-assay potency score (higher = more potent) is -1.17.

The target in the next test is INO80C. The description is as above. The note with it: shRNA.
Sequence TTTTGAAACAGCTTTCCACTTC registered a sensor-assay potency score (higher = more potent) of 0.164.

In turn, TTGGAGGGAAAACACACACTAA showed a sensor-assay potency score (higher = more potent) of -1.27.

For the sequence TGAAACATCAGAATACTTCTTA, the sensor-assay potency score (higher = more potent) turned out to be 1.15.

ATTTGTTTCAGGTTCTTCCAGG displayed a sensor-assay potency score (higher = more potent) of -0.776.

With TTTACTTGAGGCAACAACTGAA, the sensor-assay potency score (higher = more potent) came out at 0.108.

Regarding TATAATTTAATTCAGCAGGAAA, the sensor-assay potency score (higher = more potent) was -1.3.

The sequence TGTAGTTGGCAAGCAGACCTGA registered a sensor-assay potency score (higher = more potent) of -0.0597.

TTACTTGAGGCAACAACTGAAG yielded a sensor-assay potency score (higher = more potent) of -0.863.

On to TTGCTGTTCCGGACTATTCCGG, for which the sensor-assay potency score (higher = more potent) is -0.701.

Sequence TTCAATGGTGCTGAACCGCAGT had a sensor-assay potency score (higher = more potent) of -0.122.

TACTGAAGTAGTTAGGATCGTT: the sensor-assay potency score (higher = more potent) is 0.332.

On to TTCTGTTCTTCTTGCCAGCTAC, for which the sensor-assay potency score (higher = more potent) was -0.723.

A further test addresses INPP5F. Described as above. To be noted: shRNA.
TTCGTTTATAGCGCATTCCTGC returned a sensor-assay potency score (higher = more potent) of -0.611.

Take TTCCTTTTCACTTCTGTCCAGC: the sensor-assay potency score (higher = more potent) was -0.59.

Turning to TTGCTTGGTGATCTGCAGCATC, the sensor-assay potency score (higher = more potent) was -0.92.

The sequence TTAGTGTCTGAACATTCTCAAA had a sensor-assay potency score (higher = more potent) of -1.6.

The sequence TACCAAGTTAATAATAACCTGT gave a sensor-assay potency score (higher = more potent) of -0.241.

Take TTACTTTATCAACTTCATCATC: the sensor-assay potency score (higher = more potent) is -1.34.

Take TAATCTTCTCTCTTCCTGCCTG: the sensor-assay potency score (higher = more potent) was 0.168.

The sequence TTGGGTAATACTAGCAACCTGG had a sensor-assay potency score (higher = more potent) of -0.472.

As to TTCATTTGAAACTTGATTGGTC, the sensor-assay potency score (higher = more potent) amounted to 0.857.
